Screening results (PubChem)
KB-3-1 tox: qHTS assay for MDR1-selective chemotherapeutics: Primary screen using the parental adenocarcinoma cell KB-3-1 | KB-3-1 viability, CellTiter-Glo ATP luminescence, 72 h | Potency, µM (doses to about 46.1 µM), hits mostly cytotoxic | hit rate 1.4% among 400,000; note: % is set by controls: 0 for no effect and ±100 for the full control effect; nearly all actives have a fitted effect of over 60% in size
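Parental KB-3-1 adenocarcinoma cells in phenol-red-free DMEM with 10% FBS were pin-treated with compounds at several concentrations, incubated 72 h at 37 °C, and viability read by CellTiter-Glo luminescence; concentration-effect curves were fitted after normalization.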
HT1080-NT tox: qHTS for induction of synthetic lethality in tumor cells producing 2HG: qHTS for the HT-1080-NT fibrosarcoma cell line. Potency, µM (top dose mostly 46.1 µM), for the others: top-dose activity, negative = less viability, most hits filed as cytotoxic. AID 686970, 2013. HT-1080-NT fibrosarcoma viability, CellTiter-Glo ATP luminescence, 48 h. hit rate 1.6% among 360,000;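 note: NT is the 2HG producing partner of a matched IDH1 knockdown line; 0% = DMSO-treated cells and -100% = media-only wells without cells; nearly all actives have a fitted effect of over 55% in size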
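HT-1080-NT; 750 cells/well; 5% FBS RPMI; 48 h compound, 37 degrees C; CellTiter-Glo luminescence; curve fitting and curve-class assignment.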
MCF10A rereplic: A quantitative high throughput screen for small molecules that induce DNA re-replication in MCF 10a normal breast cells | Potency, µM (top dose mostly 46.1 µM), inactives show at the top dose activity, positive = re-replication, usual class: activators | MCF 10A DNA re-replication, Hoechst nuclear intensity, 48 h | hit rate 2.9% among 350,000 | AID 624296, 2012; note: % of control where 0% means no effect; nearly all actives have a fitted effect of over 50% in size
KB-V1 MDR tox: qHTS assay for MDR1-selective chemotherapeutics: Primary screen using the drug-selected MDR subline cells KB-V1; KB-V1 MDR cells viability, CellTiter-Glo, 72 h; Potency, µM (highest dose often 46.1 µM), most hits filed as cytotoxic; hit rate 3.4% among 400,000; note: % is set by controls: 0 for no effect and ±100 for the full control effect; nearly all actives have a fitted effect of over 60% in size
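Readout: CellTiter-Glo luminescence, 10 min after addition. Cells: KB-V1 MDR subline, 72 h at 37 degrees C with compound. Analysis: corrected, normalized data fitted to concentration-effect curves.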
HT1080 IDH1KD tx: qHTS for induction of synthetic lethality in tumor cells producing 2HG: qHTS for the HT-1080-IDH1KD cell line; HT-1080 IDH1 knockdown viability, ATP luminescence, 48 h; Potency, µM (doses to about 46.1 µM), without a hit: at the top dose activity, negative = toxicity, usual class: cytotoxic; hit rate 2% among 360,000;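 note: 0% = DMSO wells and -100% = cell-free medium wells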
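In this qHTS, HT-1080 cells depleted of IDH1 are exposed for 48 h at 37 °C to compound titrations. Toxicity is scored from CellTiter-Glo luminescence, with DMSO as full viability and medium alone as none.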
SW480 rereplic: A quantitative high throughput screen for small molecules that induce DNA re-replication in SW480 colon adenocarcinoma cells; SW480 DNA re-replication, Hoechst DNA content imaging, 48 h; Potency, µM (highest dose often 46.1 µM), for the others: at the highest dose re-replication activation, most hits filed as activators; hit rate 1.8% among 340,000; AID 624297, 2012; note: % of control where 0% means no effect; nearly all actives have a fitted effect of over 55% in size
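Image-based read-out: total Hoechst fluorescence of nuclei (405 nm excitation, 500-530 nm emission), with hits raising the fraction of high-intensity nuclei. SW480 colon cells incubated 48 hr with compounds at 37 C.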
Starred values were filed as active, the others as inactive; i = inactive; ? = inconclusive; nt = not tested or not shown; [ ] = dose if it differs, or a comment. Shown are actives, neighbours in structure and some others; about 7.9% of the full set was active somewhere. Calls come from the whole dose curve; as a rule, active = well fitted curve in the direction sought with a large enough effect; inconclusive = small, poorly fitted or top-dose-only effect, or another doubt; inactive = no such curve, though single readings can be large; an effect the other way counts as inactive or inconclusive. Potency is the fitted concentration of half-maximal effect.

SMILES | KB-3-1 tox | HT1080-NT tox | MCF10A rereplic | KB-V1 MDR tox | HT1080 IDH1KD tx | SW480 rereplic
CSc1ccccc1NC(=O)CN(C)C(C)C(=O)NCc1ccc2c(c1)OCO2 (centres undefined) | i | 16% | 11% | i | 6% | 1%
C/C(=N\NC(=O)c1ccccc1-n1cccc1)c1ccccn1 | 10µM* | ? | nt | i | ? | nt
FC(F)(F)c1ccccc1Cc1c(-c2ccc(Cl)cc2)nc2ccc(Br)cn12 | ? | ? | nt | i | -7% | nt
COc1ccccc1CNC(=O)c1ccc2c(=O)n3c(nc2c1)CCCCC3 | i | -14% | 15% | i | ? | -20%
Cc1cccc(CNC(=O)CN2C(=O)C3CCCCN3c3ccc(C(=O)N4CCCC4)cc32)c1 (centres undefined) | i | nt | nt | i | nt | nt
CC(C)CC(=O)Nc1ccc(C(=O)COC(=O)C2CC(=O)N(Cc3ccccc3)C2)cc1 (centres undefined) | i | 0% | 4% | ? | -5% | 9%
Cn1cc(S(=O)(=O)N2CCCCCC2)cc1C(=O)N1CCN(c2ccc(Cl)cc2)CC1 | i | nt | nt | ? | nt | nt
OC(COc1ccc(OCC(O)CN2CCCCC2)cc1)CN1CCCCC1 (centres undefined) | ? | -15% | 5% | i | -17% | 20%
CCOc1ccc(/C=C/C(=O)c2c(O)c3ccccc3oc2=O)cc1 | i | -12% | ? | 12µM* | ? | ?
Cc1nc2c(-c3ccccc3)c(C)nn2c(C)c1CC(=O)O | i | -2% | 15µM* | i | -1% | 11%
COc1ccc(OC)c(NC(=O)Cn2cnc3onc(-c4ccc(Cl)cc4)c3c2=O)c1 | ? | nt | nt | i | nt | nt
CCOc1ccccc1NC(=O)c1c(NC(=O)COc2ccccc2)sc2c1CCCCC2 | 4.6µM* | nt | nt | ? | nt | nt
CC(NC(=O)c1ccc([N+](=O)[O-])cc1Cl)C1CC2CCC1C2 (centres undefined) | i | -6% | 7% | i | -10% | 3%
Cc1ccc(S(=O)(=O)NCc2ccncc2)cc1C | ? | -5% | 6% | i | 23µM* | 0%
COc1cc2c(cc1OC)C(c1ccc(-c3ccc(Cl)cc3Cl)o1)=NCC2 | 23µM* | ? | ? | 2.6µM* | 23µM* | ?
CCOC(=O)Nc1ccc2c(c1)N(C(=O)OC)c1ccccc1CC2 | ? | ? | ? | 5.8µM* | ? | ?
CC1CCCCC1NC(=O)COC(=O)c1c2c(nc3ccccc13)/C(=C\c1ccco1)CC2 (centres undefined) | i | -20% | 18µM* | i | -6% | ?
Cc1cc(C(=O)N[C@H](c2ccccc2)[C@@]2(C)C[C@@H]2[C@@H](C)C(=O)Nc2ccc3ccccc3c2)n(C)n1 | ? | -24% | ? | ? | -16% | 15µM*
COc1cccc(CN2CC(C(=O)N(C)C3CCOCC3)CCC2=O)c1 (centres undefined) | i | 12% | 12% | ? | 4% | -20%
CC(C)Oc1ccc(CN2CCC2(C)C(=O)NCc2cccc3ccccc23)cc1 (centres undefined) | ? | 18µM* | nt | ? | ? | nt
CC(=O)Oc1ccc(Cn2c(C)c(C(=O)NCc3cccc(C(F)(F)F)c3)sc2=O)cc1 | 23µM* | ? | nt | 15µM* | ? | nt
Cc1ccc(N2CCN(C3=NC(=O)C(Cc4ccccc4)S3)CC2)cc1 (centres undefined) | i | 7% | -3% | ? | 11% | 1%
COc1ccc(C(=O)c2ccc(Cl)cc2)c2ccccc12 | ? | -24% | 9.2µM* | ? | -28% | ?
O=C(CCc1ccc(S(=O)(=O)NCCc2ccccc2)cc1)Nc1ccc2c(c1)OCCO2 | i | 1% | ? | 21µM* | -2% | ?
Cc1cc(-c2ccc(S(=O)(=O)N3CCN(c4ccc(Cl)cc4)CC3)s2)on1 | i | nt | nt | ? | nt | nt
SMILES | KB-3-1 tox | HT1080-NT tox | MCF10A rereplic | KB-V1 MDR tox | HT1080 IDH1KD tx | SW480 rereplic
CC(O)(c1cccc(F)c1)c1nc(-c2ccccc2)cs1 (centres undefined) | i | ? | nt | i | ? | nt
CC(=O)C1=C(O)C(CSCc2ccccc2)N(C)C1=O (centres undefined) | i | 2% | 5% | 21µM* | -1% | 0%
CCOC(=O)CC1(C)N(S(=O)(=O)c2ccc(C)cc2)c2ccccc2N1S(=O)(=O)c1ccc(C)cc1 | i | 19% | nt | ? | 20% | nt
CN(Cc1cccs1)C(=O)COc1cccc2c1OC(C)(C)C2 | i | 5% | -4% | 18µM* | 12% | 1%
COc1ccc(C(=O)C2CCCN(Cc3cccn3-c3ccccn3)C2)c(OC)c1 (centres undefined) | i | 6.5µM* | 28% | ? | 15µM* | 6%
COc1ccc(NC(=O)C(C)SCc2ccccc2)cc1OC (centres undefined) | i | 15% | 10% | 23µM* | 10% | -82%
Cc1cc2c(=O)oc(-c3ccc(Br)cc3)nc2s1 | i | 12% | 1% | i | 17% | -43%
CCOC(=O)C1=CC[C@@H](c2cccc(C)c2)N(S(=O)(=O)c2ccc(C)cc2)[C@H]1C(=O)OCC | ? | -12% | ? | ? | -18% | -14%
O=C(Cn1ncc(Cl)c(Cl)c1=O)N1CCc2ccccc21 | ? | 4.6µM* | 10µM* | ? | 2.9µM* | -2%
CN(C(=O)c1cccc(NC(=O)Cc2cccc(NC(=O)C3CCN(C(=O)C4CCC4)CC3)c2)c1)C1CCC1 | i | -4% | -2% | i | 1% | ?
Cc1ccc(C)c(OCCC(=O)Nc2ccc3c(c2)OCO3)c1 | i | 12% | 3% | ? | 21% | -1%
COc1ccccc1OCCN1CSC(=S)N(C)C1 | 5.2µM* | 9.2µM* | 7.3µM* | ? | 7.3µM* | 2.6µM*
COc1ccc(C(=O)c2ccc(C)cc2)c(OC)c1OC | ? | ? | 16µM* | ? | 18µM* | ?
CCc1c(N)nc(N)nc1Nc1ccccc1Cl | i | ? | 5% | ? | -18% | 24%
CCOc1ccc(CCNC(=O)Cn2ccc3cc(S(=O)(=O)N4CCCCCC4)ccc32)cc1 | i | nt | nt | i | nt | nt
O=C(Nc1cc(Oc2ccc(Cl)cc2)cc([N+](=O)[O-])c1)c1ccco1 | i | ? | 16µM* | i | ? | 0%
